Laboratory results taken from PubChem BioAssay (EPA / NIEHS).
Results filed as inconclusive are left out. Calls of active or inactive are those of the source. The calls were made as follows, unless noted: active = hit-call score of the fitted dose curve at least 0.9, where 1 is the maximum; inactive = score below 0.9.

Key:
[1] = CCTE_Harrill_HTTr_Viability_MCF7: CCTE's 6-hour Cell Viability Assessment for the High-Throughput Transcriptomics (HTTr) Platform, in MCF-7 cells cultured in DMEM + 10% fetal bovine serum, Harrill Lab (AID 2284010)
Summary of the method: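 Eight-point concentration series, six-hour exposure. Propidium iodide exclusion imaged to assess membrane integrity as a cytotoxicity readout; bidirectional fitting was done with DMSO as negative control and activity baseline.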

[2] = CCTE_Harrill_HTTr_Apoptosis_MCF7: CCTE's 6-hour Apoptosis Assessment for the High-Throughput Transcriptomics (HTTr) Platform, in MCF-7 cells cultured in DMEM + 10% fetal bovine serum, Harrill Lab (AID 2284011)
Summary of the method: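 MCF-7 cells in DMEM + 10% FBS exposed 6 h to chemicals over an eight-point dilution series. Caspase-3/7 activation imaged by high-content CellEvent Green staining; fitted bidirectionally versus DMSO.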

[3] = molecular target: Nucleoli Translocation, AR (gene 367) (UniProt P10275); assay: UPITT_HCI_U2OS_AR_TIF2_Nucleoli_Antagonist: University of Pittsburgh U2OS Androgen Receptor-Transcriptional Intermediary Factor 2 (AR-TIF2) Antagonism High Content Imaging Assay for Nucleoli Translocation (AID 2283997; active = hit-call score of the fitted dose curve at least 0.9, where 1 is the maximum)
Chain of Nucleoli Translocation, AR (gene 367) (P10275 whole entry, looked up): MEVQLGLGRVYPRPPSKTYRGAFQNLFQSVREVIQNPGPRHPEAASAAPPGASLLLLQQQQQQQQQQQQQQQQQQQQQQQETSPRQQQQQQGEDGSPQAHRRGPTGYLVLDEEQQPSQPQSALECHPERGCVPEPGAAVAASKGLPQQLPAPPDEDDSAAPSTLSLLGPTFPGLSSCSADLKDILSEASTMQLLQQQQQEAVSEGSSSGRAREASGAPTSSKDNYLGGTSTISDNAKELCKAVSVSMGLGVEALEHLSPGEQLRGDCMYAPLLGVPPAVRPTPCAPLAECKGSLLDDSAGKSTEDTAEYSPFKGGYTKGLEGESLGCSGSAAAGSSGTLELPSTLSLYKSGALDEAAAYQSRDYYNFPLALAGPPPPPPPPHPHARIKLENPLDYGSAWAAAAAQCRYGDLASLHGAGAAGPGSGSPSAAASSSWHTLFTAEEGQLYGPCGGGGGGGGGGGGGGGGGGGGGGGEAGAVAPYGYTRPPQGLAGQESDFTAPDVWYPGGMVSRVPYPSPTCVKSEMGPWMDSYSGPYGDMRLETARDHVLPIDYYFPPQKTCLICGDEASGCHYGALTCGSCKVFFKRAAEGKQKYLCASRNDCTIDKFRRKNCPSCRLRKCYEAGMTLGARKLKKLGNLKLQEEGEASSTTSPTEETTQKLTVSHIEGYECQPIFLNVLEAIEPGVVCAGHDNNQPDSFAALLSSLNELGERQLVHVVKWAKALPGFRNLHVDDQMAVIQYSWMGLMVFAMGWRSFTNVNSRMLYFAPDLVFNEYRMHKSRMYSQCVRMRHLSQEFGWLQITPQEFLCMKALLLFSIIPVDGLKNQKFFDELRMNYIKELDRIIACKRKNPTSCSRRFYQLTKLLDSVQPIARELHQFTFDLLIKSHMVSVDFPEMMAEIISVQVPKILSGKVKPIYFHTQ
Summary of the method: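 Antagonism is read as loss of nucleolar AR-RFP signal relative to DHT, imaged in U2OS cells also carrying GFP-TIF2. Compounds screened at 20 uM final, 0.2% DMSO; primary actives retested in triplicate.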

[4] = molecular target: Ratio of Nucleoli Translocation and Cytoplasm, AR (gene 367) (UniProt P10275); assay: UPITT_HCI_U2OS_AR_TIF2_Nucleoli_Cytoplasm_Ratio_Antagonist: University of Pittsburgh U2OS Androgen Receptor-Transcriptional Intermediary Factor 2 (AR-TIF2) Antagonism High Content Imaging Assay for Ratio of Nucleoli Translocation and Cytoplasm (AID 2283999; active = hit-call score of the fitted dose curve at least 0.9, where 1 is the maximum;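 also: antagonists lower the DHT-driven ratio of nucleolar to cytoplasmic red signal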)
Chain of Ratio of Nucleoli Translocation and Cytoplasm, AR (gene 367) (P10275 whole entry, looked up): as above
Summary of the method: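 This antagonist-mode endpoint tracks AR-RFP localisation, the nucleolus-to-cytoplasm intensity ratio, in TIF2-GFP-coexpressing U2OS cells. DMSO stays at or below 0.5%; testing spans 20 uM single-dose and 0.195–50 uM series, with DHT setting the activity baseline.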

[5] = molecular target: Ratio of Nucleoli Translocation and Cytoplasm, AR (gene 367) (UniProt P10275); assay: UPITT_HCI_U2OS_AR_TIF2_Nucleoli_Cytoplasm_Ratio_Agonist: University of Pittsburgh U2OS Androgen Receptor-Transcriptional Intermediary Factor 2 (AR-TIF2) Agonism High Content Imaging Assay for Ratio of Nucleoli Translocation and Cytoplasm (AID 2284000; active = hit-call score of the fitted dose curve at least 0.9, where 1 is the maximum;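 also: hits raise the red nucleolar to cytoplasm ratio above vehicle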)
Summary of the method: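 Compounds tested at 20 uM final in primary screen (0.2% DMSO) and 0.195-50 uM final in dose-response (0.5% DMSO). Imaging of human U2OS cells bearing RFP-AR and GFP-TIF2; endpoint is nucleoli/cytoplasm red signal ratio, positive direction relative to DMSO.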

[6] = CCTE_Harrill_HTTr_CellCount_MCF7: CCTE's Cell Proliferation Assessment for the High-Throughput Transcriptomics (HTTr) Platform, Harrill Lab (AID 2284012; active = hit-call score of the fitted dose curve at least 0.9, where 1 is the maximum;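 also: count of Hoechst-stained nuclei per well by high-content imaging in MCF-7 cells; cells exposed to compound for six hours; intended direction is loss of nuclei count meaning fewer cells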)
Summary of the method: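 For this full-screen endpoint, MCF-7 cultures received eight compound dilutions for six hours. Well nuclei counts from Hoechst imaging were analyzed relative to DMSO.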

[7] = CCTE_Shafer_MEA_dev_firing_rate_mean: CCTE's Neural Network Formation Assay for Mean Firing Rate, Shafer Lab (AID 2284031)
Summary of the method: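 Extracellular spike frequency, AUC over DIV 5–12 recordings, in rat cortical neuron MEA cultures dosed from plating; loss direction vs DMSO.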

[8] = CCTE_Shafer_MEA_dev_active_electrodes_number: CCTE's Neural Network Formation Assay for Number of Active Electrodes, Shafer Lab (AID 2284040; active = hit-call score of the fitted dose curve at least 0.9, where 1 is the maximum;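 also: potency for loss of active electrodes versus DMSO so lower counts are hits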)
Summary of the method: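 Developing rat cortical networks on MEAs, exposed DIV 0–12. Value is the AUC of active-electrode counts (≥5 spikes/min) from days 5, 7, 9, 12, relative to DMSO.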

[9] = CCTE_Shafer_MEA_dev_burst_rate: CCTE's Neural Network Formation Assay for Burst Rate, Shafer Lab (AID 2284042)
Summary of the method: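 Rat primary cortical cultures on PEI/laminin MEA; compound from plating, re-dosed at DIV 5, 9 media change. Single-electrode bursts/recording length, well mean of active electrodes; AUC over DIV 5–12 recordings; loss-of-signal vs DMSO.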

[10] = CCTE_Shafer_MEA_dev_bursting_electrodes_number: CCTE's Neural Network Formation Assay for Number of Bursting Electrodes, Shafer Lab (AID 2284043; active = hit-call score of the fitted dose curve at least 0.9, where 1 is the maximum;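 also: potency is for loss of bursting electrodes relative to DMSO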)
Summary of the method: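 Number of electrodes reaching ≥1 burst every 2 min was recorded at DIV 5, 7, 9 and 12 and collapsed as trapezoidal area under the curve. Cultures were rat cortical neurons on MEA plates, dosed continuously from plating with medium and treatment refreshed on DIV 5 and 9.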

[11] = CCTE_Shafer_MEA_dev_burst_duration_mean: CCTE's Neural Network Formation Assay for Mean Burst Duration, Shafer Lab (AID 2284045)
Summary of the method: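 Mean single-electrode burst duration (first to last spike), averaged over bursting electrodes per well, then integrated as area-under-curve across recordings at days 5, 7, 9 and 12. Rat cortical cultures on MEAs, compound present from plating, refreshed at feeds.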

[12] = CCTE_Shafer_MEA_dev_inter_network_spike_interval_mean: CCTE's Neural Network Formation Assay for Mean Inter-network Spike Interval, Shafer Lab (AID 2284047)
Summary of the method: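 Primary rat cortical neurons on PEI-coated 48-well MEAs (16 electrodes/well) were exposed from plating day 0 to DIV 12, with dosing renewed at DIV 5 and 9. Recordings at DIV 5, 7, 9, 12 were collapsed by trapezoidal AUC, loss-of-signal fit vs DMSO.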

[13] = CCTE_Shafer_MEA_dev_network_spike_number: CCTE's Neural Network Formation Assay for Number of Network Spikes, Shafer Lab (AID 2284048);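 also: synchronized bursts across electrodes counted on days 5 7 9 12 and integrated as AUC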
Summary of the method: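 Number of network spikes (coordinated firing across electrodes) recorded on days 5, 7, 9 and 12 and summarised as area under the curve. Rat cortical cultures on MEA, continuous compound exposure with full medium/treatment exchange at DIV 5 and 9.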

[14] = CCTE_Shafer_MEA_dev_network_spike_peak: CCTE's Neural Network Formation Assay for Mean Number of Electrodes in Network Spike, Shafer Lab (AID 2284049);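 also: fitted for loss of signal meaning fewer electrodes in network spikes than DMSO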
Summary of the method: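 Rat cortical primary culture, 1.5 x 10^5 cells/well, 48-well MEA (16 electrodes/well). Dosing day 0 through DIV 12, full media/compound exchange DIV 5, 9. AxIS adaptive spike detection; AUC over days 5/7/9/12; loss-of-signal vs DMSO.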

[15] = CCTE_Shafer_MEA_dev_spike_duration_mean: CCTE's Neural Network Formation Assay for Mean Spike Duration, Shafer Lab (AID 2284051);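 also: mean network spike duration pooled as area under curve over DIV 5 to 12 recordings; potency for a decrease in mean network spike duration versus DMSO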
Summary of the method: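 Rat cortical primary cultures, 48-well MEA (16 electrodes/well); compound from plating, renewed DIV 5, 9. Network spike duration (AxIS adaptive detector) recorded DIV 5/7/9/12, combined as trapezoidal AUC; loss direction vs DMSO.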

[16] = CCTE_Shafer_MEA_dev_network_spike_duration_std: CCTE's Neural Network Formation Assay for Standard Deviation of Network Spike Duration, Shafer Lab (AID 2284052);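 also: hits are decreases in network spike duration SD versus DMSO vehicle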
Summary of the method: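 Rat cortical cultures, 1.5 x 10^5 cells/well, exposed continuously from plating to DIV 12 with media/compound renewal at DIV 5, 9. Spontaneous activity recorded DIV 5/7/9/12, AxIS adaptive spike detector; AUC across days; negative direction vs DMSO.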

[17] = CCTE_Shafer_MEA_dev_per_network_spike_spike_number_mean: CCTE's Neural Network Formation Assay for Mean Number of Spikes in a Network Spike, Shafer Lab (AID 2284053);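 also: fitted as decrease in spikes per network spike relative to DMSO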
Summary of the method: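 Rat cortical primary cultures on 48-well MEA; compound from day 0, re-dosed with full media change DIV 5, 9. Recorded DIV 5, 7, 9, 12; spikes in 0.05 s window at network-spike peak ÷ total network spikes; AUC; loss vs DMSO.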

[18] = CCTE_Shafer_MEA_dev_per_network_spike_spike_percent: CCTE's Neural Network Formation Assay for Percent of Spikes in a Network Spike, Shafer Lab (AID 2284054)
Summary of the method: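 Metric: fraction of spikes falling in a 0.05 s window at network-spike peaks. Recordings were made on days 5, 7, 9 and 12 and collapsed by trapezoidal AUC. Cultures were rat cortical neurons on MEA plates, dosed continuously from plating, re-dosed at media changes.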

[19] = CCTE_Shafer_MEA_dev_LDH: CCTE's Lactate Dehydrogenase Assay for Cytotoxicity in the Neural Network Formation Assay, Shafer Lab (AID 2284068; active = hit-call score of the fitted dose curve at least 0.9, where 1 is the maximum;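 also: exposure for twelve days from plating with re-dosing on DIV 5 and 9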)
Summary of the method: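 Rat cortical primary neurons, MEA culture; dosing day 0–12, full medium plus compound exchange DIV 5, 9. Read-out: LDH enzyme activity, spectrophotometric. DMSO = negative control/baseline; signal loss → cytotoxicity.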

[20] = CCTE_Shafer_MEA_dev_AB: CCTE's Alamar Blue Assay for Cytotoxicity in the Neural Network Formation Assay, Shafer Lab (AID 2284083; active = hit-call score of the fitted dose curve at least 0.9, where 1 is the maximum;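 also: resazurin reduction fluorescence as viability of cultured neurons; twelve days of exposure from plating with re-dosing on DIV 5 and 9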)
Summary of the method: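 Rat cortical primary cultures, 1.5 x 10^5 cells/well on MEA; continuous compound exposure over 12 days of network development, re-dosed with full medium change DIV 5 and 9. Alamar Blue fluorescence; loss of signal = cytotoxicity vs DMSO baseline.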

[21] = CCTE_Shafer_MEA_dev_mutual_information_norm: CCTE's Neural Network Formation Assay for Mutual Information Normalization, Shafer Lab (AID 2284091)
Summary of the method: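 Shared information across electrodes, tracked on days 5, 7, 9 and 12 of network development and collapsed as trapezoidal area under the curve. Rat cortical cultures were treated continuously from plating, with treatment renewed at feeds on DIV 5 and 9; DMSO baseline, negative-direction fit.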

[22] = CCTE_Shafer_MEA_dev_correlation_coefficient_mean: CCTE's Neural Network Formation Assay for Mean Correlation Coefficient, Shafer Lab (AID 2284093);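 also: well mean pairwise spike train correlation integrated as AUC over recording days 5 to 12; potency fitted for loss of correlation relative to DMSO vehicle wells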
Summary of the method: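 Rat cortical cultures, 1.5 x 10^5 cells/well, dosed from day 0 for 12 days. Spontaneous spikes recorded DIV 5/7/9/12; electrode-pair correlation coefficients averaged, AUC taken. Fit in loss direction vs DMSO.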

SMILES: [Cl-].[Cl-].[Cl-].[Gd+3]
- outcome [1]: inactive
- outcome [2]: inactive

SMILES: CCCCC(CC)COC(=O)c1cc(Br)c(Br)c(Br)c1Br (stereo not drawn)
- outcome [3]: inactive
- outcome [4]: inactive
- outcome [5]: inactive
- outcome [2]: inactive
- outcome [6]: inactive
- outcome [7]: inactive
- AC50 [8]: 18.7 µM (active)
- outcome [9]: inactive
- AC50 [10]: 18.8 µM (active)
- outcome [11]: inactive
- outcome [12]: inactive
- outcome [13]: inactive
- AC50 [14]: 18.9 µM (active)
- AC50 [15]: 17.7 µM (active)
- outcome [16]: inactive
- AC50 [17]: 18.8 µM (active)
- AC50 [18]: 18.9 µM (active)
- AC50 [19]: 15.9 µM (active)
- AC50 [20]: 15.1 µM (active)
- outcome [21]: inactive
- AC50 [22]: 18.8 µM (active)

SMILES: COCCOC(C)=O
- outcome [1]: inactive
- outcome [2]: inactive
- outcome [6]: inactive

SMILES: Cc1cc(N)ccc1N
- outcome [2]: inactive
- outcome [6]: inactive
